# This is part of a sample that, as a whole, favours compounds with a hit. Of some 83,000 tested, about 20% had one in any assay.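 Negative percent growth values reflect cell death: -40 means 40% of the cells present at the start died, and -100 means all died.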 Unmarked numbers belong to inactive results. Calls of active or inactive are those of the source. Rule for the calls: active = growth percent below 10; inactive = the rest.
# What was measured:
# Assay in all cases: NCI-60 one-dose screen, 48 h (100 = growth as untreated, 0 = no growth, -100 = all killed)
# Conditions in all cases: 10 µM unless noted
# [1] = test system: SK-MEL-2 melanoma
# [2] = test system: EKVX NSCLC
# [3] = test system: SN12C renal
# [4] = test system: UO-31 renal
# [5] = test system: TK-10 renal
# [6] = test system: ACHN renal
# [7] = test system: CAKI-1 renal
# [8] = test system: A498 renal
# [9] = test system: CCRF-CEM leukemia
# [10] = test system: MOLT-4 leukemia
Structure (SMILES),growth [1],growth [2],growth [3],growth [4],growth [5],growth [6],growth [7],growth [8],growth [9],growth [10]
CCOP(=O)(OCC)OC[C@]12CCC(C)(C)C[C@H]1C1=CC[C@@H]3[C@@]4(C)CC[C@H](OP(=O)(OCC)OCC)C(C)(C)[C@@H]4CC[C@@]3(C)[C@]1(C)CC2,88.2%,55%,55.3%,34.2%,67.4%,67.2%,45.9%,79.8%,49.2%,32.7%
CCN(CC)CCOc1ccc(C(=C(C)c2ccc(OC)cc2)c2ccc(OCCN(CC)CC)cc2)cc1,-36.7% (active),39.1%,34.6%,-75.1% (active),18.8%,-34.1% (active),-18.2% (active),-29% (active),-10.8% (active),1.17% (active)
Cc1ccc(NC(=O)Nc2nc3ccc([N+](=O)[O-])cc3s2)cc1,-15.2% (active),4.01% (active),3.41% (active),6.85% (active),4.02% (active),1.63% (active),-23.2% (active),-34.8% (active),14.2%,17.2%
CN1CCN(c2ccc(Nc3nc(NCCCNS(=O)(=O)c4cccc(F)c4)c4sccc4n3)cc2)CC1,96.8%,83.3%,67.4%,54.2%,91.6%,7.69% (active),17.9%,67.6%,19.2%,13.3%
Cc1[nH]c(C(=O)Nc2ccc(S(=O)(=O)N3CCCCC3)cc2OCCOCCOCCOCCOCCOCCOCCOCCOCCOc2cc(S(=O)(=O)N3CCCCC3)ccc2NC(=O)c2[nH]c(C)c3c2CCCCC3=O)c2c1C(=O)CCCC2,-11.7% (active),44%,23.1%,40.5%,8.54% (active),67.5%,15.9%,-42.9% (active),38.4%,11.8%
CCCCOc1ccc(S(=O)(=O)N2CCN(c3nc(C)cc(N4CCOCC4)n3)CC2)cc1,-8.8% (active),39.9%,40.4%,17.4%,33.6%,15.3%,19.8%,37.1%,60.3%,26.1%
CN1CC[C@@H]2[C@@]3(C)CC[C@H](O)C(C)(C)[C@@H]3CC[C@@]2(C)[C@]2(C)CC[C@@]3(CO)CCC(C)(C)C[C@@H]3C12 (stereo not given in full),102%,100%,91.9%,68.2%,117%,99.8%,84.1%,97.1%,76.2%,75.4%
C#C[C@]1(O)CC[C@H]2[C@@H]3CC=C4c5sc(Nc6ncccc6C)nc5CC[C@]4(C)[C@H]3CC[C@@]21C,-11.1% (active),-10.6% (active),40.9%,-39.8% (active),40.9%,18.1%,-36.3% (active),-5.84% (active),7.66% (active),-30.3% (active)
O=C1/C(=C/C=C/c2ccco2)SC(=S)N1Cc1ccccc1,102%,98%,99.2%,83.9%,124%,104%,81%,88.9%,93.5%,96.4%
CC1=C(C)C(=O)C(Nc2cccc(C(=O)OC(C)(C)C)c2)=CC1=O,82.4%,81.2%,61.3%,66.4%,125%,86.4%,71.5%,66.9%,78.8%,65%
Cc1ccc(C(=O)CSc2nc3ccccc3c(=O)n2C)cc1,95.7%,71.5%,94.2%,56.6%,134%,83.7%,72.7%,99.8%,83.6%,88%
COc1ccccc1/C=C1\Oc2ccc(O)c(O)c2C1=O,102%,78.5%,94.5%,82.1%,100%,101%,78.4%,85.1%,75.5%,85%
CS(=O)(=O)c1nccc(-c2c(-c3cccc(OCc4ccc(Cl)c(C(F)(F)F)c4)c3)nc3sccn23)n1,107%,78.9%,74.7%,0.98% (active),112%,71.9%,73.7%,98.3%,13.2%,9.69% (active)
CCNC(=O)Oc1ccc(/C(=C(/C)c2ccc(Cl)cc2)c2ccc(OCCN3CCCCCC3)cc2)cc1,64.2%,56.1%,36.7%,-9.5% (active),84.5%,42.1%,10.3%,64.7%,12.7%,13%
COc1ccc2[nH]cc(-c3nc(N)nnc3-c3cn(C)c4ccc(Br)cc34)c2c1,9.85% (active),38.1%,42.6%,40.7%,54.3%,40.5%,29.1%,-1.71% (active),2.97% (active),10.7%
Cn1cc(-c2nn3cc(-c4ccncc4)nc3s2)c2cc(F)ccc21,99.8%,72.9%,88.6%,55.1%,155%,84%,63.4%,96.3%,16%,37.3%
COc1cc(NC(=O)Nc2cccc(-c3cc(=O)c4c(OC)c(OC)c(OC)cc4o3)c2)cc(OC)c1OC,49.3%,62.2%,38.5%,24.7%,64.9%,56.1%,35.4%,19.1%,35.4%,32.1%
Cc1ncn(-c2ccc(/C=N/Nc3ccnc4cc(Cl)ccc34)cc2)c1C,-17.3% (active),99.8%,-55.8% (active),-66.9% (active),-11.7% (active),-91.1% (active),-48.9% (active),86.5%,3.17% (active),1.04% (active)
Nc1ccc(Nc2ncnc3sc4c(c23)CCN(Cc2ccccc2)C4)cc1,109%,102%,96.8%,83.8%,134%,91.7%,90.8%,95.3%,95.1%,87.8%
COc1ccc2c(c1)c(/C=N/Nc1ccnc3cc(Cl)ccc13)cn2C,-80.8% (active),-81.2% (active),-81.5% (active),-89.5% (active),-79.9% (active),-97.3% (active),-92% (active),-90% (active),-29.2% (active),-49.6% (active)
CCc1cc2c(cc1Cl)nc1c(=O)[nH]c(=O)nc-1n2CCOCC(C)(C)C,96.6%,71.2%,79.8%,44.3%,160%,65.7%,70.8%,87.6%,89.6%,69.2%
Brc1cc(-c2cc(-c3ccc4c(c3)OCCO4)[nH]n2)cs1,62.7%,62.4%,65%,54.6%,138%,56%,33.8%,48.6%,23.4%,27.8%
Cc1cc2nc(C(Cl)Cl)nc(-c3ccc(S(=O)(=O)N(C)C)cc3)n2n1,93%,48.7%,55%,65.7%,85%,25.2%,45%,90.9%,40.8%,28.4%
Cc1nc(N)sc1-c1csc(Nc2ccc(C(F)(F)F)cc2)n1,8.77% (active),27%,29.2%,21.1%,35%,13%,33.9%,82.4%,21.3%,18.3%
C/C(=C(\c1ccc(O)cc1)c1ccc(OCCN2CCCCCC2)cc1)c1ccc(Cl)cc1,-92.3% (active),-81.2% (active),-84.7% (active),-93.3% (active),-95.2% (active),-88.2% (active),-97.3% (active),-91% (active),3.56% (active),-21.6% (active)
CC(=O)c1c([Si](C)(C)C)c2cc(C#N)ccn2c1C(=O)c1ccc(Br)cc1,89.4%,86.9%,96.6%,77.2%,98%,82.1%,52%,78.9%,91.8%,85.3%

# — PubChem BioAssay (NCI)
